# In PMC11062922 (Nature Chemical Biology, 2023):
# Experiments:
# Parameters in all cases: species or system human, MV4-11 + K-562 + COLO205 + SK-N-BE2 + OVCAR-8
# FN3KRP = settings: read-out: apparent Kd; compound concentrations: 100 nM and 1000 nM (sheet 'Samples'), CATDS: 0.10743943329960801; n = 1
# MAPK10 = settings: read-out: apparent Kd; compound concentrations: 100 nM and 1000 nM (sheet 'Samples'), CATDS: 0.114459990523153; n = 1
# MAPK11 = settings: read-out: apparent Kd; compound concentrations: 100 nM and 1000 nM (sheet 'Samples'), CATDS: 0.104421690058707; n = 1
# MAPK14 = settings: read-out: apparent Kd; compound concentrations: 100 nM and 1000 nM (sheet 'Samples'), CATDS: 0.43214609476913801; n = 1
# MAPK9 = settings: read-out: apparent Kd; compound concentrations: 100 nM and 1000 nM (sheet 'Samples'), CATDS: 0.13499142741698; n = 1
# MAPKAPK2 = settings: read-out: apparent Kd; compound concentrations: 100 nM and 1000 nM (sheet 'Samples'), CATDS: 0.49442009217898503; n = 1
# PIP4K2C = settings: read-out: apparent Kd; compound concentrations: 100 nM and 1000 nM (sheet 'Samples'), CATDS: 0.103791319343203; n = 1
# FRK = settings: read-out: apparent Kd; compound concentrations: 100 nM and 1000 nM (sheet 'Samples'), CATDS: 0.28944129909261102; n = 1
# HCK = settings: read-out: apparent Kd; compound concentrations: 100 nM and 1000 nM (sheet 'Samples'), CATDS: 0.241643180155243; n = 1
# LCK = settings: read-out: apparent Kd; compound concentrations: 100 nM and 1000 nM (sheet 'Samples'), CATDS: 0.30139088079166299; n = 1
# MAP2K5 = settings: read-out: apparent Kd; compound concentrations: 100 nM and 1000 nM (sheet 'Samples'), CATDS: 0.19651058590933199; n = 1
# FLT3 = settings: read-out: apparent Kd; compound concentrations:100 nM and 1000 nM (sheet 'Samples'); n = 1
# FLT4 = settings: read-out: apparent Kd; compound concentrations:100 nM and 1000 nM (sheet 'Samples'); n = 1
# MAP3K11 = settings: read-out: apparent Kd; compound concentrations:100 nM and 1000 nM (sheet 'Samples'); n = 1
# PRKCA = settings: read-out: apparent Kd; compound concentrations:100 nM and 1000 nM (sheet 'Samples'); n = 1
# PRKCB = settings: read-out: apparent Kd; compound concentrations:100 nM and 1000 nM (sheet 'Samples'); n = 1
# RET = settings: read-out: apparent Kd; compound concentrations:100 nM and 1000 nM (sheet 'Samples'); n = 1
# STRADA = settings: read-out: apparent Kd; compound concentrations:100 nM and 1000 nM (sheet 'Samples'); n = 1
# GSK3A = settings: read-out: apparent Kd; compound concentrations:100 nM and 1000 nM (sheet 'Samples'); n = 1
# GSK3B = settings: read-out: apparent Kd; compound concentrations: 100 nM and 1000 nM (sheet 'Samples'), CATDS: 0.16764618066406201; n = 1
# MAP2K2 = settings: read-out: apparent Kd; compound concentrations:100 nM and 1000 nM (sheet 'Samples'); n = 1
# RIOK2 = settings: read-out: apparent Kd; compound concentrations:100 nM and 1000 nM (sheet 'Samples'); n = 1
# TGFBR2 = settings: read-out: apparent Kd; compound concentrations:100 nM and 1000 nM (sheet 'Samples'); n = 1
# FER = settings: read-out: apparent Kd; compound concentrations: 100 nM and 1000 nM (sheet 'Samples'), CATDS: 0.23966612691904199; n = 1
# IGF1R = settings: read-out: apparent Kd; compound concentrations: 100 nM and 1000 nM (sheet 'Samples'), CATDS: 0.234502945323845; n = 1
# INSR = settings: read-out: apparent Kd; compound concentrations: 100 nM and 1000 nM (sheet 'Samples'), CATDS: 0.33480579514984299; n = 1
# JAK2 = settings: read-out: apparent Kd; compound concentrations: 100 nM and 1000 nM (sheet 'Samples'), CATDS: 0.21851313363519401; n = 1
compound,measurement,setting,value
Cl.Cn1c(=O)c(Oc2ccc(F)cc2F)cc2cnc(NC(C)(C)CO)nc21 [RO3305411-001],potency estimated from few doses,FN3KRP,1390 nM
same,potency estimated from few doses,MAPK10,1100 nM
same,potency estimated from few doses,MAPK11,1550 nM
same,potency estimated from few doses,MAPK14,21.6 nM
same,potency estimated from few doses,MAPK9,640 nM
same,potency estimated from few doses,MAPKAPK2,16.8 nM
same,potency estimated from few doses,PIP4K2C,1590 nM
COc1cc2nccc(Nc3ccc(NC(=O)c4ccc(C)cc4)c(O)c3)c2cc1OC.Cl [GW440132A],potency estimated from few doses,FRK,691 nM
same,potency estimated from few doses,HCK,986 nM
same,potency estimated from few doses,LCK,643 nM
same,potency estimated from few doses,MAP2K5,1640 nM
CN(C)C/C=C/C(=O)Nc1ccc(C(=O)Nc2cccc(Nc3ncc(Cl)c(-c4c[nH]c5ccccc45)n3)c2)cc1 [THZ1],potency estimated from few doses,FLT3,1310 nM
same,potency estimated from few doses,FLT4,904 nM
same,potency estimated from few doses,MAP3K11,743 nM
same,potency estimated from few doses,PRKCA,191 nM
same,potency estimated from few doses,PRKCB,727 nM
same,potency estimated from few doses,RET,921 nM
same,potency estimated from few doses,STRADA,2370 nM
CC(C)c1ccc(Nc2nccc(-c3cnn4ncccc34)n2)cc1 [GW805758X],potency estimated from few doses,FLT3,1170 nM
same,potency estimated from few doses,GSK3A,888 nM
same,potency estimated from few doses,GSK3B,1460 nM
same,potency estimated from few doses,MAP2K2,2020 nM
same,potency estimated from few doses,RIOK2,1700 nM
same,potency estimated from few doses,TGFBR2,2000 nM
COc1cc2c(cc1Nc1nc(N3CCc4ccccc43)c3cc[nH]c3n1)N(C(=O)CN(C)C)CC2 [GSK2186269A],potency estimated from few doses,FER,915 nM
same,potency estimated from few doses,IGF1R,959 nM
same,potency estimated from few doses,INSR,493 nM
same,potency estimated from few doses,JAK2,1130 nM
